Bioassay records (PubChem BioAssay)
CRFBP-R2 agonist – agonists of CRF-BP/CRF-R2 complex, primary screen, cell-based, HEK293, calcium dye fluorescence, uHTS; CRF-binding protein / CRF receptor 2 complex (human); calcium dye fluorescence (FLIPR); percent of saturating CRF peptide response; activation, % at 13.2 µM; 350,000 tested, 0.46% active; AID 588473, 2011;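 active = activation of at least 50%, plus an integration ratio under a set limit after plate pattern correction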
Cardio protect – cardioprotection against H2O2-induced cell death, primary screen, uHTS, H9c2 cells, ATPLite luminescence. H9c2 cardiomyocytes, H2O2 injury protection, 2 h. 360,000 tested, 0.63% active. protection from H2O2 cell death, % at 20 µM;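 active = compounds giving at least 50% protection of heart cells from peroxide-induced death in the single-dose screen, raw or plate-pattern-corrected value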
FAS TE block – FAS thioesterase domain inhibitors, primary screen, biochemical, fluorescence intensity, uHTS; Fatty acid synthase (Homo sapiens), P49327; recombinant FAS-TE, OMFH fluorogenic substrate, fluorescence endpoint; inhibition, % at 15 µM; 360,000 tested, 0.67% active;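 active = compounds whose normalised, plate-corrected inhibition of enzyme fluorescence in the single-dose primary screen is 50% or more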
CRFR2-BP antag – antagonists of CRF-BP/CRF-R2 complex, primary screen, cell-based, HEK293, calcium dye fluorescence, uHTS; CRF-induced calcium fluorescence; inhibition, % at 11.8 µM; 350,000 tested, 0.59% active;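 active = inhibition of the ligand-induced calcium signal above about 50% at the single tested concentration, limit read from the data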
aDG glyco up – activators of alpha-DG glycosylation, primary screen, uHTS, Pro5-aDG cells, AlphaScreen. alpha-DG glycosylation AlphaScreen (IIH6); 0% Pro5, 100% B10-LARGE cell signal. 360,000 tested, 0.22% active. activation, % at 10 µM;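 active = activation of at least 8% versus controls, or a plate z-score of at least 8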;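 also: Pro5 are CHO cells carrying HIG-tagged alpha-DG that lacks glycosylation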
PfGluPho inh – PfG6PD enzyme inhibitors, primary screen, biochemical, fluorescence intensity, uHTS | glucose-6-phosphate dehydrogenase-6-phosphogluconolactonase (Plasmodium falciparum 3D7) | PfGluPho enzyme, NADPH resazurin-diaphorase fluorescence | inhibition, % at 20 µM | 350,000 tested, 0.78% active;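 active = inhibition reaching at least a set limit at 20 µM in the primary screen, cut at about 59% in these data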
PfG6PD confirm – PfG6PD inhibitors, hit retest, confirmation, biochemical, fluorescence intensity, single concentration | shares compounds with PfGluPho inh | recombinant PfGluPho, NADPH-diaphorase-resazurin fluorescence | inhibition, % at 20 µM | 2,400 tested, 34% active;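 active = inhibition of at least 50% at 20 µM in any single replicate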
Diaph ctr 10uM – diaphorase inhibitors and chemical oxidizers, confirmation, counter-screen for P. falciparum G6PD inhibitor project, biochemical, fluorescence intensity, 10 µM NADPH | shares compounds with PfGluPho inh | diaphorase-coupled resazurin reduction, NADPH 10 uM | inhibition, % at 20 µM | 820 tested, 39% active;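 active = average inhibition reaching 50% or more with the compound at 20 µM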;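 also: resorufin red fluorescence formed as diaphorase reduces resazurin using NADPH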
Diaph ctr 30uM – diaphorase inhibitors and chemical oxidizers, confirmation, counter-screen for P. falciparum G6PD inhibitor project, biochemical, fluorescence intensity, 30 µM NADPH. inhibition, % at 20 µM. shares compounds with PfGluPho inh. AID 504863, 2011. 820 tested, 29% active. Diaphorase/resazurin coupled assay, resorufin fluorescence;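 active = inhibition averaging 50% or more, tested at 20 µM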
Large screens that a line does not name were inactive (follow-up assays come after a bar, where shown). The list is not random: actives were taken first. Their share in the collection is about 3.2%.

CCOC(=O)c1c(C)[nH]c(C)c1C(=O)COC(=O)/C=C/c1ccco1	PfGluPho inh 81.6 | PfG6PD confirm 67.5 | Diaph ctr 10uM 73.7 | Diaph ctr 30uM 57.4
Fc1ccc(-c2csc(-c3ccncc3)n2)cc1	none
Cc1cc(C)c(C)c(S(=O)(=O)NCC(=O)N2CCCC2)c1C	none
O=C(CSCc1ccc(Cl)cc1)N/N=C/c1ccccc1	PfGluPho inh 118 | PfG6PD confirm 93 | Diaph ctr 10uM 90 | Diaph ctr 30uM 80
CCN(CC)CCCN1C=C2C(=O)C(C)(OC(=O)CCc3ccccc3)C(=O)C=C2C=C1c1ccc(C#N)cc1 (stereo unspecified)	none
COc1ccc(/C=C2\SC(=S)N(CCC(=O)N3CCCCC3)C2=O)cc1	none
CC1(C)CC(=O)C2=C(C1)NC1=C(C(=O)c3ccccc31)C2c1ccc(Cl)cc1 (stereo unspecified)	PfGluPho inh 68 | PfG6PD confirm inactive
N#Cc1ccccc1OCC(=O)OCC(=O)c1c[nH]c2ccccc12	none
COc1ccc(-c2cn3cc(C)ccc3n2)cc1F	PfGluPho inh 107 | PfG6PD confirm 73 | Diaph ctr 10uM 64 | Diaph ctr 30uM 54
CN(Cc1ccco1)S(=O)(=O)c1nnc(NC(=O)c2cccc(Cl)c2)s1	PfGluPho inh 86.1 | PfG6PD confirm inactive
CCOc1ccccc1NS(=O)(=O)c1cccs1	PfGluPho inh 99 | PfG6PD confirm 72 | Diaph ctr 10uM 68 | Diaph ctr 30uM 61
Cc1ccc(Cl)cc1NC(=O)c1cc2ccccc2cc1O	PfGluPho inh 61 | PfG6PD confirm inactive
COCCNC(=O)c1cccc(OC2CCN(Cc3ccc(OC(F)F)cc3)CC2)c1	none
COc1ccc(NC(=O)c2ccccn2)cc1	none
Nc1nc(-c2ccc3c(c2)NC(=O)CO3)cs1	none
O=C1C(Cl)=C(NCCc2ccccc2)C(=O)c2ccccc21	PfGluPho inh 97 | PfG6PD confirm 80 | Diaph ctr 10uM inactive | Diaph ctr 30uM inactive
C#CCn1c(O)c(N=NC(=O)CNC(=O)c2cccnc2)c2ccccc21	none
COc1ccc(CC(=O)NC(=S)Nc2cccc(CO)c2)cc1	none
CN(C)c1ccc(Cc2cc3c(O)ccc(O)c3cc(Cc3ccc(N(C)C)cc3)c2=O)cc1	PfGluPho inh 113 | PfG6PD confirm 84 | Diaph ctr 10uM inactive | Diaph ctr 30uM inactive
COc1ccc(C(=O)Nc2nc3ccccc3s2)c(OC)c1	PfGluPho inh 76 | PfG6PD confirm inactive
Cc1nc(N2CCN(c3ccccn3)CC2)c2c(C)c(C(=O)Nc3ccc(F)cc3F)sc2n1	none
O=C1C(=C(c2ccccc2)N2CCOCC2)Cc2ccccc21	PfGluPho inh 66 | PfG6PD confirm inactive
CC1(C)Cc2[nH]c(=S)c(C#N)cc2CO1	PfGluPho inh 63 | PfG6PD confirm inactive
CCOC(=O)c1cnc2ccc(Br)cc2c1NCCO	PfGluPho inh 65.2 | PfG6PD confirm inactive
